From PubChem
PABP polyA inh: blocks human PABP binding to poly(A) RNA. fluorescence polarization. P11940. inhibition, % at 35 µM. actives 1% (n = 290,000). AID 2014;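 further: calls also rest on retests at 20 µM and on dose response follow-up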
eIF4H FP inh: inhibitors of RNA binding by human eIF4H; Q15056; eIF4H fluorescence polarization binding assay; inhibition, % at 35 µM; AID 2012; actives 0.94% (n = 290,000);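 further: calls also rest on retests at 20 µM and on dose response follow-up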
MLLE-PAM2 inh: inhibitors of microRNA-mediated deadenylation, human PABP1 MLLE binding. actives 0.36% (n = 360,000). GST-MLLE / FITC-PAM2 fluorescence polarization. AID 588489. inhibition, % at 20 µM. P11940; in the data active means inhibition above about 35%, passing the limit was not always enough;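 further: plate controls were DMSO wells with GST-MLLE for no effect and wells lacking GST-MLLE protein for full effect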
PfM18AAP inh-1: blocks P. falciparum M18 aspartyl aminopeptidase. actives 1.2% (n = 290,000). recombinant PfM18AAP, H-Glu-NHMec fluorogenic cleavage. inhibition, % at 7.35 µM. AID 1822;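 active means inhibition above the campaign mean inhibition over all tested compounds plus 3 SD, cut at about 28% in these data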;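 further: 0% = plate median of test compound wells and 100% = 2 mM ZnCl2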
PERK inhibitor: inhibitors of human PERK kinase. Q9NZJ5. CHO PERK-DD fusion, SEAP luminescence translation reporter. inhibition, % at 5.6 µM. actives 0.17% (n = 220,000). AID 1416;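 active means inhibition above the mean inhibition of all tested compounds plus 3 SD, set separately per screening campaign, cut at about 2.9% in these data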;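 further: PERK kinase domain activated by AP20187 dimerizer at 100 nM; 0% = DMSO with dimerizer and 100% = rapamycin at 8.4 µM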
eIF4E 4G PPI: blocks eIF4E binding to eIF4G | P63073+Q04637 | actives 0.37% (n = 220,000) | inhibition, % at 21.7 µM | TR-FRET eIF4E-eIF4GI(517-606) binding, 2 h;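 active means inhibition above about 30%, limit read from the data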;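 further: 0% = full FRET control wells and 100% = background wells lacking eIF4GI fragment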
PfM18AAP inh-2: confirmation of Plasmodium falciparum M18 aspartyl aminopeptidase inhibitors; shares compounds with PfM18AAP inh-1; recombinant PfM18AAP, H-Glu-NHMec fluorogenic cleavage; inhibition, % at 7.35 µM; actives 28% (n = 2,400); AID 2170;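 active means mean inhibition over replicate wells above the hit cutoff set for the earlier primary screen, cut at about 29% in these data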;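 further: 0% = median of test compound wells and 100% = 2 mM ZnCl2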
CTSL1 counter: Cathepsin L (human) inhibition, confirmation; shares compounds with PfM18AAP inh-1; 2,400 tested, under 10 active; inhibition, % at 5.96 µM; purified cathepsin L1, Z-Leu-Arg-MCA fluorescence;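 active means average inhibition across replicates above the hit cutoff set in the earlier primary screen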;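 further: 0% = median of test compound wells and 100% = Z-Phe-Ala-diazomethylketone 1 µM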
Active calls of the source: *; . = not tested or not shown. Hits are enriched below; roughly 2.4% of the tested compounds scored in any of these assays. Unless noted, how the calls were made is not given here.

SMILES	PABP polyA inh	eIF4H FP inh	MLLE-PAM2 inh	PfM18AAP inh-1	PERK inhibitor	eIF4E 4G PPI	PfM18AAP inh-2	CTSL1 counter
CC(=O)Nc1ccc(NC(=O)CN(c2cc(Cl)ccc2Cl)S(C)(=O)=O)cc1	-6.2	2.1	-9.1	-4.0	1.4	2.0	.	.
Cc1ccc(C(c2sc3ncnn3c2O)N2CCCCC2)cc1 (centres undefined)	0.1	14.9	8.4	47.0*	1.3	-3.0	-13.6	-10.6
O=S(=O)(O)c1cc(O)c2ccc(Nc3ccccc3)cc2c1	.	.	12.8	.	.	.	.	.
CC1CC(C)CN(S(=O)(=O)c2ccc3c(c2)NC(=O)C(C)C(=O)N3)C1 (centres undefined)	-3.1	-14.4	-6.0	-2.8	.	.	.	.
CCN(CC)C(=O)c1c(C)[nH]c(=S)c(C#N)c1-c1ccco1	-5.2	29.3	5.5	56.4*	2.3	3.4	20.8	1.4
O=C(NNc1cccc(Cl)n1)Nc1cccc(Cl)c1	11.0	11.5	-6.3	52.2*	-0.6	5.0	49.4*	1.8
CN(C)C(=S)Nc1ccc2c(c1)OCO2	7.4	-12.3	11.4	37.6*	1.2	0.3	5.0	1.4
Cc1cc(C)c(S(=O)(=O)Nc2ccc(O)c(Sc3ncn[nH]3)c2)c(C)c1	-6.1	1.8	13.2	48.9*	0.3	0.1	13.9	0.2
Cc1ccc(C(=O)N2CCN(c3ccc(N4CCOCC4)nn3)CC2)cc1C	.	.	-5.5	.	.	.	.	.
CN1c2ccccc2C(C)(C)[C@]12C=Cc1cc(O)ccc1O2	2.0	11.9	-29.4	48.2*	-0.1	3.9	-80.9	-5.3
CC(=O)C1=C(c2ccccc2)NC(=S)NC1c1ccc(O)c(O)c1 (centres undefined)	-1.6	13.7	-127.7	73.7*	0.1	4.7	68.3*	4.8
Cc1ccc(NNC(=O)c2ccc(Cl)cc2)nn1	-8.4	-7.1	-37.8	33.2*	1.9	7.5	0.8	1.0
Nc1c(C(=O)Nc2ccccc2)sc2nc3c(c(-c4ccco4)c12)CCCC3	15.3	19.8	-12.2	-5.0	-0.9	-0.8	.	.
COCCNC(=O)c1cccc(S(=O)(=O)N2CC3(C)CC2CC(C)(C)C3)c1 (centres undefined)	.	.	0.9	.	.	.	.	.
Cc1ccc2c(c1)C1CC(C)(O2)N(c2cccc(C(=O)NC3CCN(Cc4ccccc4)CC3)c2)C(=O)N1 (centres undefined)	-0.2	-12.0	8.5	-5.2	.	.	.	.
O=C(c1cccnc1Cl)N1CCOCC1	-1.2	-5.8	-1.8	-2.3	1.8	-3.5	.	.
CCCCN1C[C@H](CSC)[C@@H](CC(=O)Nc2ccc(Br)cc2)C1=O	.	.	7.4	.	.	.	.	.
CCCN1CNc2c(c(=O)[nH]c(=S)n2CCc2ccccc2)C1	1.5	-7.4	-41.7	-1.9	0.7	1.1	.	.
C[C@H](NC(=O)c1ncn(C)c1C(=O)N[C@@H](C)c1ccccc1)c1ccccc1	.	.	-10.9	.	.	.	.	.
Cc1ccc(NC(=O)C(C)N2C(=O)c3ccccc3C2=O)c(C)c1 (centres undefined)	-3.4	-2.5	-3.7	0.8	.	.	.	.
CCc1nnc(N/N=C/c2cc(Br)c(O)cc2O)n1N	-5.4	8.9	1.0	61.5*	.	.	54.4*	1.1
COc1ccc(N2C(N)=C(C#N)C(c3ccsc3)C3=C2CCCC3=O)c(OC)c1 (centres undefined)	8.4	7.8	-4.5	35.2*	-1.1	-5.7	-33.1	-4.3
Cc1ccc2c(c1)-c1c(ssc1=S)C(C)(C)N2C(=O)c1ccco1	-9.9	0.8	47.8*	39.9*	0.4	-0.6	-16.8	-4.9
CCOc1ccccc1/C=c1\sc2ncnn2c1=O	2.2	-1.5	-14.0	51.4*	1.4	0.4	28.6*	-0.6
Cc1ncc(CO)c(/C=N/Nc2ccc(C(F)(F)F)cn2)c1O	24.4	28.2	16.1	47.7*	.	.	-26.5	0.8
FC(F)(F)c1ccccc1NC(=S)NN=C1CCCCCC1	3.5	1.7	.	39.1*	1.1	2.5	-23.0	-1.1
Cn1nc(C(=O)NNC(=O)CCc2ccccc2Cl)c2ccccc2c1=O	.	.	7.5	.	.	.	.	.
